Assay [1] has as its system XIP peptide (Xip251-270) binding. Briefly: XIP fragment 251-270 binding compounds – biochemical, small-molecule microarray, fluorescence 635/667 nm, 0.1 µg/mL protein, primary screen (AID 1182). The following applies: fluorescent protein binding, 635 nm, higher = more signal, called active from +8 up or from −8 down.
For assay [2], the system named is XIP peptide (Xip251-270). Briefly: compounds binding XIP fragment 251-270 – biochemical, small-molecule microarray, fluorescence 635/667 nm, 0.5 µg/mL protein, primary screen (AID 1183). The following applies: fluorescence 635 nm, higher = more signal.
The nature of assay [3]: blood-stage malaria parasite viability loss – strain 3D7, DAPI fluorescence, 100 nL, primary screen (AID 1184).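 Also: parasites grown inside human red blood cells in medium with human serum.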 The following applies: P. falciparum 3D7 growth, 3 d, higher = more signal.
Assay [4] deals with Homeobox protein Hox-A13 (Mus musculus) (UniProt Q62424). Nature of the assay: disruptors of Hoxa13 oligonucleotide interaction – biochemical, fluorescence polarization, labeled oligonucleotide, primary screen (AID 1185). The following applies: Hoxa13:DNA binding, 15 min, higher = more signal, called active from +8 up or from −8 down. Background: In fluorescence polarisation assays a small probe gives low polarisation when free and higher when bound to something large.
Homeobox protein Hox-A13 (Mus musculus), sequence (Q62424 whole entry, looked up): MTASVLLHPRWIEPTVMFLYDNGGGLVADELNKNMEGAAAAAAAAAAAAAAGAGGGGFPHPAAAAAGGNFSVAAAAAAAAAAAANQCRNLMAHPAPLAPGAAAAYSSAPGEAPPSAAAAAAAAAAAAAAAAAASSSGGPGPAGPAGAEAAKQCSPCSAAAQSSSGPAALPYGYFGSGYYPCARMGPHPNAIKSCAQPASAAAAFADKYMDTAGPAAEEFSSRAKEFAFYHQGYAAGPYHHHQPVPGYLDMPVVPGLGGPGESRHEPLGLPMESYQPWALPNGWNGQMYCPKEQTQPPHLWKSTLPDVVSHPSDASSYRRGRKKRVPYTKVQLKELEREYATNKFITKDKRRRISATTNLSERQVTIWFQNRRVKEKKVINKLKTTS

A short description of assay [5]: blockers of DNA damage checkpoint Chk1 activation – imaging, HeLa, hydroxyurea, phospho-Chk1 antibody, percent positive cells, primary screen (AID 1186). The following applies: hydroxyurea-induced phospho-Chk1 immunofluorescence imaging, higher = more signal.
Assay [6] can be described thus: blockers of DNA damage checkpoint Chk1 activation – imaging, HeLa, hydroxyurea, phospho-Chk1 nuclear intensity, primary screen (AID 1187). The following applies: hydroxyurea-induced phospho-Chk1 immunofluorescence imaging, higher = more signal.

The source made the active and inactive calls. Unless noted, no rule for the calls is given here.

In the case of `CCCN1C(=O)[C@@]2(Cc3ccccc3)N=C(c3ccc(OCCCO)cc3)O[C@H]2c2ccccc21`, the values for the composite z-score in assay [1] and in assay [2] were 1.19 (inactive) and 0.808, respectively. The z-score in assay [3] was -2.38; in assay [4], -4.39 (inactive); in assay [5] it was 0.276 (inactive); in assay [6] it was 0.555 (inactive).
As to `COC(=O)c1ccc(OC)c(/C=C\CC(CCc2ccccc2)OC(C)=O)c1` (centres undefined), the composite z-score was -0.521 (inactive) in assay [1] and -0.187 in assay [2]. The z-score is 0.522 in assay [3], -1.15 (inactive) in assay [4], 0.177 (inactive) in assay [5] and 0.453 (inactive) in assay [6].
Take `O=C1c2ccccc2[C@](Cc2ccccc2I)(C(=O)NC2CC2)[C@H](c2ccc(CO)cc2)N1Cc1ccccc1Cl`: the composite z-score is 1.33 (inactive) in assay [1] and -0.154 in assay [2]. In addition, the z-score in assay [3] was -1.03; in assay [4], -4.21 (inactive); in assay [5], 0.129 (inactive); in assay [6] it was -0.341 (inactive).
In the case of `Cc1ccccc1C(O)C1C=CC2C(=O)N(Cc3ccccc3)C(=O)C2N1n1cnnc1` (centres undefined), the composite z-score in assay [1] is 0.598 (inactive); in assay [2], 0.58. Besides, the z-score in assay [3] is -0.318; in assay [4], -3.23 (inactive); in assay [5], 0.135 (inactive); in assay [6], -0.544 (inactive).
`CC(C)CNC(=O)[C@@]1(C)c2ccccc2C(=O)N(Cc2ccccc2)[C@H]1c1ccc(CO)cc1`: the composite z-score in assay [1] is 1.06 (inactive); in assay [2] it was -0.951. Moreover, the z-score is 0.301 in assay [3], -2.75 (inactive) in assay [4], 0.105 (inactive) in assay [5] and -0.267 (inactive) in assay [6].
On to `C/C=C/[C@@H](CCn1cc([C@H](O)c2ccccc2)nn1)[Si](C)(C)c1ccc(OC)cc1`, for which the composite z-score is 0.895 (inactive) in assay [1] and 0.778 in assay [2]. The z-score in assay [3] was -0.689; in assay [4] it was -6.33 (inactive); in assay [5], 0.546 (inactive); in assay [6], -0.159 (inactive).
`COCCOC(=O)N1C(=O)[C@@]2(c3cc(C#CC4(O)CCCCCC4)ccc31)[C@H](C(=O)N1CCN(c3ncccn3)CC1)[C@H]1C(=O)O[C@H](c3ccccc3)[C@H](c3ccccc3)N1[C@@H]2c1ccc(O)cc1`: the composite z-score was 0.119 (inactive) in assay [1] and 0.723 in assay [2]. The z-score in assay [3] is -0.849; in assay [4], -0.575 (inactive); in assay [5] it was 0.133 (inactive); in assay [6], 0.559 (inactive).
`O=C1N(CCS(=O)(=O)c2ccccc2)Cc2ccccc2C[C@@]12COC(c1ccc(OCCCO)cc1)=N2`: the composite z-score in assay [1] is 0.913 (inactive); in assay [2], 0.82. The z-score was -2.05 in assay [3], -4.6 (inactive) in assay [4], -1.03 (inactive) in assay [5] and -1.29 (inactive) in assay [6].
With `OCc1ccc(-c2cc[n+](Cc3cccc(OC(F)(F)F)c3)cc2)cc1`, the figures for the composite z-score in assay [1] and in assay [2] were 1.18 (inactive) and 0.596, respectively. Besides, the z-score is -1.63 in assay [3], -6.13 (inactive) in assay [4], 0.258 (inactive) in assay [5] and 0.666 (inactive) in assay [6].
Take `CCCCCCC#C[Si](O[C@H](c1ccccc1)c1cn(Cc2cccc(Cl)c2)nn1)(C(C)C)C(C)C`: the composite z-score is -0.301 (inactive) in assay [1] and 0.0372 in assay [2]. The z-score was -0.464 in assay [3], 1.16 (inactive) in assay [4], -0.195 (inactive) in assay [5] and -0.272 (inactive) in assay [6].
As for `O=C1c2ccccc2[C@](Cc2ccccc2I)(C(=O)NCC(F)(F)F)[C@H](c2ccc(CO)cc2)N1Cc1ccccc1`, the composite z-score in assay [1] was 0.164 (inactive); in assay [2], 0.647. For the same compound, the z-score in assay [3] is -0.945; in assay [4], -4.04 (inactive); in assay [5], -0.25 (inactive); in assay [6] it was -0.634 (inactive).
For `C=C(/C(=C/C[C@@H](OC(=O)c1ccncc1)c1cccc(OCCO)c1)c1cc(C(=O)OC)ccc1OC)C(C)C`, the composite z-score in assay [1] was 0.577 (inactive); in assay [2], 0.723. In addition, the z-score was -3.13 in assay [3], -3.8 (inactive) in assay [4], -0.185 (inactive) in assay [5] and -0.235 (inactive) in assay [6].
For `CN(C)C(=O)[C@]1(Cc2ccccc2N=[N+]=[N-])N=C(c2ccc(OCCCO)cc2)O[C@@H]1c1ccccc1CN=[N+]=[N-]`, the composite z-score is 0.304 (inactive) in assay [1] and 0.312 in assay [2]. Moreover, the z-score in assay [3] is -2.48; in assay [4], -4.68 (inactive); in assay [5], -0.191 (inactive); in assay [6], 0.269 (inactive).
Regarding `NC(=O)[C@H]1[C@@H]2C(=O)O[C@@H](c3ccccc3)[C@@H](c3ccccc3)N2[C@@H](c2ccc(O)cc2)[C@]12C(=O)Nc1ccc(C#CC3(O)CCCCCC3)cc12`, the composite z-score is 0.366 (inactive) in assay [1] and 0.836 in assay [2]. Further, the z-score in assay [3] was -1.85; in assay [4], -1.28 (inactive); in assay [5], 0.526 (inactive); in assay [6], 0.301 (inactive).

The values above are taken from PubChem BioAssay.
